According to PubChem BioAssay AID1224921 (Broad Institute, 2016):
Screen size: about 1,400 compounds; about 350 (25%) were called active. About 2% were inconclusive and are not listed. No rule for the calls is given here. Only a sample is shown. Entries with a potency or affinity are not part of this list.

assay: C. difficile growth inhibition, confirmation, 4-point retest (AID 1224921); details: Clostridioides difficile clinical isolate growth, OD600, 24 h, hits give low values; at 30 µM unless noted;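 also: plate controls were DMSO wells for no effect and levofloxacin 16 µg/mL wells for full effect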

Max activity, inactive:
C[C@@H]1CN([C@H](C)CO)C(=O)c2cc(NC(=O)Nc3ccc4c(c3)OCO4)ccc2O[C@H]1CN(C)Cc1ccccc1 22.6%
COc1ccc(NC(=O)N[C@H]2C=C[C@@H](CC(=O)NC3CCCCC3)O[C@H]2CO)cc1 -14.6% [at 1.95 µM]
COc1ccc(CN(C)C[C@H]2OCCCC[C@@H](C)Oc3ccc(NC(=O)Nc4ccc(F)cc4)cc3C(=O)N([C@@H](C)CO)C[C@@H]2C)cc1 19.8% [at 8 µM]
COCC#Cc1ccc2c(c1)O[C@H](CN(C)C)[C@@H](C)CN([C@H](C)CO)S2(=O)=O 7.09%
CO[C@H]1CN(C)C(=O)c2cc(NC(=O)c3ccccc3)ccc2OC[C@@H](C)N(C)C[C@@H]1C -8.25% [at 8 µM]
C[C@@H]1CN([C@@H](C)CO)C(=O)c2c(c3ccccc3n2C)-c2ccccc2CO[C@@H]1CN(C)S(=O)(=O)c1cccc(F)c1 6.96% [at 8 µM]
C[C@H](CO)N1C[C@H](C)[C@H](CN(C)C(=O)[C@H](C)c2ccccc2)OCc2ccccc2-c2ccccc2C1=O 12.5% [at 1.95 µM]
C[C@@H]1CN([C@H](C)CO)C(=O)c2cccc(NC(=O)Nc3ccc(C(F)(F)F)cc3)c2O[C@H]1CN(C)C(=O)Nc1ccccc1 25.7% [at 8 µM]
C[C@@H]1CN([C@@H](C)CO)C(=O)c2cccc(NC(=O)Nc3ccc(C(F)(F)F)cc3)c2O[C@H]1CN(C)C(=O)Nc1ccccc1 29.3%
C[C@H](CO)N1C[C@H](C)[C@@H](CN(C)C(=O)Nc2ccccc2)Oc2c(NC(=O)Nc3ccc(C(F)(F)F)cc3)cccc2C1=O 46.6% [at 8 µM]
C[C@@H]1CN([C@H](C)CO)C(=O)c2cccc(NC(=O)Nc3ccc(C(F)(F)F)cc3)c2O[C@@H]1CN(C)C(=O)Nc1cccc2ccccc12 40.5% [at 1.95 µM]
C[C@@H]1CN([C@@H](C)CO)C(=O)c2cccc(NC(=O)Nc3ccc(C(F)(F)F)cc3)c2O[C@H]1CN(C)C(=O)Nc1cccc2ccccc12 30.6% [at 1.95 µM]
C[C@H]1CN([C@@H](C)CO)S(=O)(=O)c2ccc(-c3ccccc3F)cc2O[C@@H]1CN(C)Cc1ccncc1 27%
C[C@H](CO)N1C[C@H](C)[C@@H](CN(C)C(=O)C2CCCCC2)Oc2ncc(-c3ccccc3F)cc2C1=O -11.4% [at 8 µM]
C[C@H]1CN([C@@H](C)CO)C(=O)Cc2cc(NS(C)(=O)=O)ccc2O[C@H]1CN(C)Cc1ccccc1 10.4%
COc1ccccc1C(=O)Nc1ccc2c(c1)OC[C@@H](C)N(CC1CC1)C[C@@H](C)[C@H](OC)CN(C)C2=O 19.1%
CO[C@@H]1CN(C)C(=O)c2ccc(NC(=O)c3nc4ccccc4s3)cc2OC[C@@H](C)N(Cc2ccncc2)C[C@H]1C 30.6%
CCCC#Cc1ccc2c(c1)O[C@H](CN(C)Cc1ccncc1)[C@H](C)CN([C@H](C)CO)S2(=O)=O 6.31%
C[C@@H]1CN([C@H](C)CO)C(=O)c2cccc(NC(=O)Nc3ccc4c(c3)OCO4)c2O[C@H]1CN(C)S(=O)(=O)c1ccc(Cl)cc1 -12.1% [at 8 µM]
CC(C)CC#Cc1ccc2c(c1)O[C@@H](CN(C)Cc1cccnc1)[C@H](C)CN([C@@H](C)CO)S2(=O)=O 42%
COc1ccccc1C#Cc1ccc2c(c1)O[C@H](CN(C)Cc1ccncc1)[C@@H](C)CN([C@@H](C)CO)S2(=O)=O 48.6%
CCCNC(=O)N(C)C[C@@H]1Oc2cc(C#Cc3ccccn3)ccc2S(=O)(=O)N([C@@H](C)CO)C[C@H]1C 9.97%
CO[C@H]1O[C@H](CO)[C@@H](OC(=O)Nc2ccc3c(c2)OCO3)[C@H](OC(=O)Nc2ccccc2)[C@H]1OC(=O)Nc1ccccc1 10.7%
CCC(=O)N[C@H]1C=C[C@@H](CC(=O)OC)O[C@@H]1CO -10.5%
CN1C(=O)c2cc(NC(=O)Cc3ccccc3)ccc2OC[C@H]2O[C@@H](CC(=O)NCC3CC3)CC[C@H]21 -7.83%
O=C(C[C@@H]1C[C@@H]2c3cc(NC(=O)Nc4ccc(C(F)(F)F)cc4)ccc3O[C@@H]2[C@H](CO)O1)NCc1ccc(Cl)cc1 27.7%
CCC(=O)Nc1ccc2c(c1)OC[C@H](C)N(CC1CCCCC1)C[C@@H](C)[C@@H](OC)CN(C)C2=O 8.81%
CCCN1[C@@H]2c3ccc(-c4ccc(F)cc4)c(=O)n3C[C@@H]2[C@@H](CO)[C@@H]1C(=O)N[C@@H](C)c1ccccc1 -8.45%
COc1ccccc1-c1ccc2c(c1)O[C@@H](CN(C)C(=O)c1ccccc1)[C@@H](C)CN([C@@H](C)CO)S2(=O)=O 29.9%
COCC(=O)Nc1ccc2c(c1)OC[C@H](C)N(Cc1ccccc1)C[C@@H](C)[C@@H](OC)CN(C)C2=O 5.39%
CCCC(=O)Nc1ccc2c(c1)C(=O)N(C)C[C@H](OC)[C@@H](C)CN(S(=O)(=O)c1cn(C)cn1)[C@@H](C)CO2 -11.7%
C[C@H]1CCCCO[C@@H](CN(C)Cc2ccc(C(=O)O)cc2)[C@@H](C)CN([C@@H](C)CO)C(=O)c2cc(NC(=O)Nc3ccc4c(c3)OCO4)ccc2O1 -7.43%
CCC(=O)N(C)C[C@@H]1Oc2cc(C#CCC3CCCC3)ccc2S(=O)(=O)N([C@H](C)CO)C[C@H]1C 29.4%
COc1cc(O)c2c(c1)oc(=O)c1c3cc(O)c(O)cc3oc21 14.5%
CNC(=O)C[C@H]1CC[C@H]2[C@H](COc3ccc(NC(=O)c4ccccc4F)cc3C(=O)N2C)O1 -13.3% [at 1.95 µM]
CNC(=O)C[C@@H]1CC[C@H]2[C@@H](COc3ccc(NC(=O)c4ccccc4F)cc3C(=O)N2C)O1 -11.2% [at 1.95 µM]
